Data published in PubChem BioAssay (Tox21).
Results filed as inconclusive are left out. Active and inactive are the calls of the source. Unless noted, the call rests on the fitted dose curve; in most records, active means well fitted curve in the direction sought with a large enough effect in the repeat runs; inconclusive means weak or mixed curves; inactive means no such curve, though single readings can be large; an effect the other way counts as inactive or inconclusive.

Legend:
[1] = qHTS assay for small molecule agonists of the p53 signaling pathway (AID 651631; calls by dose curve; further: nearly all actives have a fitted effect of over 15% in size)
Procedure, shortened: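 Quantitative high-throughput format: 4,000 p53RE-bla HCT-116 cells/well, 5 h pre-incubation, 16 h compound exposure at 37 °C, 2 h room-temperature substrate step, fluorescence intensity measured.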

[2] = qHTS assay for small molecules that induce genotoxicity in human embryonic kidney cells expressing luciferase-tagged ATAD5 (AID 651632); further: nearly all actives have a fitted effect of over 15% in size
Procedure, shortened: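 Increased luciferase signal from ATAD5-tagged reporter cells indicates DNA-damage-driven ATAD5 induction. HEK293T cells are treated for 16 hr at 37C before detection with Amplite.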

[3] = qHTS assay for small molecule agonists of the p53 signaling pathway - cell viability (AID 651633; calls by dose curve;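 further: p53RE-bla HCT reporter cells with a stable beta-lactamase p53 reporter; series mostly up to about 83 µM; nearly all actives have a fitted effect of over 30% in size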)
Procedure, shortened: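 p53RE-bla cells were treated with compound for 16 hours at 37 C. Cytotoxicity was then measured as CellTiter-Glo luminescence after 30 min at room temperature.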

[4] = qHTS assay for small molecules that induce genotoxicity in human embryonic kidney cells expressing luciferase-tagged ATAD5 - cell viability (AID 651634; calls by dose curve; further: nearly all actives have a fitted effect of over 25% in size)
Procedure, shortened: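 Cytotoxicity counterscreen in HEK293T cells bearing an ATAD5-luciferase reporter: live-cell protease activity measured by CellTiter-Fluor fluorescence after 15.5 hr compound exposure.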

[5] = qHTS assay for small molecule disruptors of the mitochondrial membrane potential - cell viability (AID 720634; calls by dose curve;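 further: human HepG2 liver cancer cells; series mostly up to about 83 µM; nearly all actives have a fitted effect of over 20% in size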)
Procedure, shortened: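 After overnight attachment at 37 C, HepG2 cells received compound or DMSO vehicle for 1 hr. Viability is then taken from ATP-driven luminescence following a 30 min room-temperature CellTiter-Glo step.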

[6] = qHTS assay to test for compound auto fluorescence at 590 nm (red) in HepG2 cells (AID 720674)
Procedure, shortened: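 HepG2 cells, 2,000 per well in MEM with 10% FBS, attached overnight at 37 C, then got 23 nL compound or DMSO. After 1 hr at 37 C, 5% CO2, red fluorescence was read at 540/590 nm against Rose Bengal sodium as reference.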

[7] = qHTS assay to test for compound auto fluorescence at 460 nm (blue) in HEK293 cells (AID 720678)
Procedure, shortened: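 Triamterene serves as the blue fluorophore standard. Compound signal at 405/460 nm is read in HEK293 wells (2,000 cells, 10% dialyzed FBS) after overnight treatment at 37C.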

[8] = qHTS assay to test for compound auto fluorescence at 590 nm (red) in HEK293 cells (AID 720679)
Procedure, shortened: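 We plated HEK293 cells in 10% dialyzed FBS medium, let them adhere for 4-5 hr, then added 23 nL compound. Overnight at 37C and 5% CO2 preceded fluorescence measurement at 540/590nm.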

[9] = qHTS assay to test for compound auto fluorescence at 535 nm (green) in HEK293 cells (AID 720680)
[10] = qHTS assay to test for compound auto fluorescence at 460 nm (blue) in HEK293 cell free culture (AID 720681)
Procedure, shortened: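 Compounds were added to cell-free DMEM with 10% FBS and fluorescence read directly. The blue channel used 405 nm excitation and 460 nm emission, with triamterene as the reference fluorophore.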

[11] = qHTS assay to test for compound auto fluorescence at 535 nm (green) in HEK293 cell free culture (AID 720682)
Procedure, shortened: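 Measurement is a direct plate read of green fluorescence (485 nm in, 535 nm out) after compound addition to serum-supplemented DMEM lacking cells, with fluorescein used to express intensities.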

[12] = qHTS assay to test for compound auto fluorescence at 590 nm (red) in HEK293 cell free culture (AID 720683)
Procedure, shortened: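 Cell-free wells of DMEM with 10% FBS received compound, and intrinsic fluorescence was read at excitation/emission 540/590 nm. Values expressed as equivalence to Rose Bengal sodium.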

[13] = qHTS assay to test for compound auto fluorescence at 590 nm (red) in HepG2 cell free culture (AID 720684)
Procedure, shortened: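 Compound was pinned into wells holding MEM with 10% FBS and no cells, and red fluorescence was read at Ex/Em 540/590 nm. Signal is expressed as auto fluorescence equivalency relative to Rose Bengal sodium.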

[14] = qHTS assay to test for compound auto fluorescence at 460 nm (blue) in HepG2 cell free culture (AID 720685)
Procedure, shortened: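 Compound (23 nL) or DMSO pinned into cell-free MEM with 10% FBS; blue fluorescence read at 405/460 nm excitation/emission, expressed as auto-fluorescence equivalency to triamterene.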

[15] = qHTS assay to test for compound auto fluorescence at 535 nm (green) in HepG2 cell free culture (AID 720686)
[16] = qHTS assay to test for compound auto fluorescence at 460 nm (blue) in HepG2 cells (AID 720687)
Procedure, shortened: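 HepG2 cells in MEM with 10% FBS, attached overnight at 37 C, were exposed to compound or DMSO for 1 hr at 37 C, 5% CO2. Blue fluorescence was read at 405/460 nm, with triamterene as reference fluorophore.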

[17] = target: Glucocorticoid receptor (Homo sapiens) (UniProt P04150); assay: qHTS assay to identify small molecule agonists of the glucocorticoid receptor (GR) signaling pathway (AID 720691; active means well fitted activation curve with a large enough effect in the signal ratio in the repeat runs, not every such curve was filed as active; the % refers to the signal ratio; further: potency means the concentration at half of the fitted maximal effect)
Sequence of Glucocorticoid receptor (Homo sapiens) (P04150 whole entry, looked up): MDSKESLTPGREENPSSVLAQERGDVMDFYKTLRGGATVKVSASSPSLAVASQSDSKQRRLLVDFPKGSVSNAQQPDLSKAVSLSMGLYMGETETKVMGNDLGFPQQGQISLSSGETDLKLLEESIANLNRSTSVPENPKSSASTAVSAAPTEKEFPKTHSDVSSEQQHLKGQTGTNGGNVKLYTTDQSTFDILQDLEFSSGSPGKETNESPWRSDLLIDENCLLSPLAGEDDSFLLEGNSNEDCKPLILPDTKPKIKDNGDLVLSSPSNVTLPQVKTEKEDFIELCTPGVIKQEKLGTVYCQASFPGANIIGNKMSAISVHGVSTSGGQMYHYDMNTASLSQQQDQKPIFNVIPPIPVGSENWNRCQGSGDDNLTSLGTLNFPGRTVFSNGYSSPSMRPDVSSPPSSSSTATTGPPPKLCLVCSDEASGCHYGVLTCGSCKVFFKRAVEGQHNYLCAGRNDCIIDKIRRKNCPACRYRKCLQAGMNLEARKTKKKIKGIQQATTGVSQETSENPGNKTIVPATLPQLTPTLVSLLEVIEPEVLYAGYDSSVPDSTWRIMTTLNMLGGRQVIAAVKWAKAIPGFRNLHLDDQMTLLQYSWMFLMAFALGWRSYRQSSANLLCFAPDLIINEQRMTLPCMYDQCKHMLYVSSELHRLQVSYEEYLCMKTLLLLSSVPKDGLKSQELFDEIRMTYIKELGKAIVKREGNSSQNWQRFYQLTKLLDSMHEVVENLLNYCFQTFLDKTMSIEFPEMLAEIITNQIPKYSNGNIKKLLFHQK
Procedure, shortened: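 Agonist mode in a HeLa line carrying a GRE-controlled beta-lactamase reporter. Compounds act for 18 h at 37 C before a 2 h room-temperature FRET substrate step and fluorescence reading.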

[18] = target: Glucocorticoid receptor (Homo sapiens) (UniProt P04150); assay: qHTS assay to identify small molecule antagonists of the glucocorticoid receptor (GR) signaling pathway (AID 720692; active means well fitted inhibition curve with a large enough effect in the signal ratio in the repeat runs, not every such curve was filed as active; the % refers to the signal ratio; further: potency means the concentration at half of the fitted maximal effect)
Procedure, shortened: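 Cells plated, rested 4 h at 37 C/5% CO2; compounds in DMSO pin-transferred; dexamethasone added to 5 nM final; 18 h at 37 C; B/G FRET substrate added, 2 h room temperature; fluorescence measured.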

[19] = qHTS assay to test for compound auto fluorescence at 535 nm (green) in HepG2 cells (AID 720675)
[20] = qHTS assay for small molecule disruptors of the mitochondrial membrane potential (AID 720635); further: potency means the concentration at half of the fitted maximal effect
Procedure, shortened: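 HepG2 cells exposed to compound 1 hr at 37C, then Mito-MPS dye 30 min. Ratio read of aggregate (540/590 nm) versus monomer (490/535 nm) fluorescence.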

Measured: Potency

C[C@]12CCC(=O)C=C1CC[C@@H]1[C@@H]2CC[C@@]2(C)[C@H]1CC[C@]2(O)C(=O)CO
active: [17] 12 µM | [18] 0.338 µM
inactive: [1] | [2] | [3] | [4] | [5] | [6] | [7] | [8] | [9] | [10] | [11] | [12] | [13] | [14] | [15] | [16]

COc1cc2c(cc1N)oc1ccccc12
inactive: [1] | [2] | [3] | [4] | [6] | [19] | [7] | [9] | [10] | [11] | [12] | [13] | [16] | [17] | [18]

CC(C)C(=O)OC/C=C/c1ccccc1
inactive: [1] | [2] | [3] | [5] | [20] | [6] | [19] | [7] | [8] | [9] | [10] | [11] | [13] | [14] | [15] | [16] | [17] | [18]

Cc1c(C(=O)NCCO)[n+](=O)c2ccccc2n1[O-]
inactive: [1] | [2] | [3] | [5] | [20] | [6] | [19] | [7] | [8] | [9] | [10] | [11] | [12] | [13] | [15] | [16] | [17] | [18]

OCCN(CCO)c1ccccc1
inactive: [1] | [2] | [3] | [4] | [5] | [6] | [19] | [7] | [8] | [9] | [10] | [11] | [12] | [13] | [15] | [16] | [17] | [18]

Oc1ccccc1C=NCc1ccccc1
inactive: [1] | [2] | [3] | [5] | [6] | [19] | [7] | [8] | [9] | [10] | [11] | [12] | [13] | [14] | [15] | [16] | [17] | [18]
active: [20] 21.1 µM

C[C@]12C(=O)OC(=O)[C@H]1[C@H]1C=C[C@@H]2C1
inactive: [1] | [2] | [3] | [4] | [5] | [6] | [19] | [7] | [9] | [10] | [11] | [12] | [13] | [14] | [15] | [17] | [18]

CN1CCN(c2c(F)cc3c(=O)c(C(=O)O)cn4c3c2SCC4)CC1
inactive: [1] | [2] | [3] | [5] | [20] | [6] | [19] | [7] | [8] | [9] | [10] | [11] | [12] | [13] | [14] | [15] | [16] | [17] | [18]

CCC1(C)NC(=O)NC1=O (stereo not drawn)
inactive: [1] | [2] | [3] | [4] | [5] | [6] | [19] | [7] | [8] | [9] | [10] | [11] | [12] | [13] | [14] | [16]

COc1nc(C)nc(NC(=O)NS(=O)(=O)c2ccccc2OCCCl)n1
inactive: [1] | [2] | [3] | [5] | [20] | [6] | [19] | [7] | [8] | [9] | [10] | [11] | [12] | [13] | [14] | [16] | [17] | [18]

C=CC1CO1 (stereo not drawn)
inactive: [1] | [2] | [3] | [5] | [20] | [6] | [19] | [7] | [8] | [9] | [10] | [11] | [12] | [13] | [15] | [16] | [17]

C=CCCCCCCCCO
inactive: [1] | [2] | [3] | [4] | [5] | [6] | [19] | [7] | [8] | [9] | [10] | [11] | [13] | [14] | [16] | [17] | [18]

COC(=O)N[C@H](C(=O)N[C@@H](Cc1ccccc1)[C@@H](O)CN(Cc1ccc(-c2ccccn2)cc1)NC(=O)[C@@H](NC(=O)OC)C(C)(C)C)C(C)(C)C
inactive: [1] | [2] | [3] | [4] | [6] | [19] | [7] | [9] | [10] | [11] | [13] | [14] | [15] | [16] | [17] | [18]

CC1(C)S[C@@H]2[C@H](NC(=O)C(C(=O)O)c3ccccc3)C(=O)N2[C@H]1C(=O)O (stereo partly drawn)
inactive: [1] | [2] | [3] | [4] | [5] | [6] | [7] | [8] | [9] | [10] | [11] | [12] | [13] | [14] | [16] | [17] | [18]
